Data as given in PubChem BioAssay (Tox21).
Inconclusive results are not listed. Active and inactive are the calls of the source. Unless noted, the call rests on the fitted dose curve; in most records, active means well fitted curve in the direction sought with a large enough effect in the repeat runs; inconclusive means weak or mixed curves; inactive means no such curve, though single readings can be large; an effect the other way counts as inactive or inconclusive.

What was measured:
[1] = qHTS assay to identify small molecule antagonists of the thyroid receptor (TR) signaling pathway - cell viability counter screen (AID 743064); further: nearly all actives have a fitted effect of over 50% in size
How it was run: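 Plate GH3.TRE-Luc cells; incubate 4 h at 37 °C; add compound, then T3 to 1 nM final; incubate 23.5 h; add CellTiter-Fluor; incubate 30 min at 37 °C, 5% CO2; read fluorescence.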

[2] = qHTS assay to identify small molecule antagonists of the thyroid receptor (TR) signaling pathway (AID 743065); further: series mostly up to about 70 µM; nearly all actives have a fitted effect of over 55% in size
How it was run: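 GH3.TRE-Luc rat pituitary cells (two TREs driving luciferase) were dosed with compound, then stimulated with 1 nM T3 (final) for 23.5 h at 37 C. ONE-Glo luminescence was the read-out, with CellTiter-Fluor fluorescence as the cytotoxicity counter-screen.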

[3] = tested on: thyroid hormone receptor (rat, GH3 cells); assay: qHTS assay to identify small molecule agonists of the thyroid receptor (TR) signaling pathway (AID 743066; calls by dose curve)
[4] = target: Estrogen receptor (Homo sapiens) (UniProt P03372); assay: qHTS assay to identify small molecule antagonists of the estrogen receptor alpha (ER-alpha) signaling pathway (AID 743069; active means well fitted curve in the direction sought with a large enough effect in the signal ratio in the repeat runs, not every such curve was filed as active; the % refers to the signal ratio)
How it was run: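 Beta-lactamase FRET fluorescence is read after 2 hr at room temperature with LiveBLAzer B/G substrate. Before that, ER-alpha-bla HEK293 cells sit 4 hr after plating, then receive compound plus 17beta-estradiol and incubate 18 hr at 37C.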

[5] = qHTS assay to identify small molecule antagonists of the estrogen receptor alpha (ER-alpha) signaling pathway - cell viability counter screen (AID 743074; calls by dose curve;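 further: HEK293 cells carrying ER-alpha-UAS-bla reporter stimulated with 17beta-estradiol; nearly all actives have a fitted effect of over 45% in size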)
[6] = target: Estrogen receptor (Homo sapiens) (UniProt P03372); assay: qHTS assay to identify small molecule agonists of the estrogen receptor alpha (ER-alpha) signaling pathway (AID 743075; calls by dose curve;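 further: HEK293 GripTite cells with ER-alpha and UAS-driven beta-lactamase reporter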)
[7] = target: Estrogen receptor (Homo sapiens) (UniProt P03372); assay: qHTS assay to identify small molecule agonists of the estrogen receptor alpha (ER-alpha) signaling pathway using the BG1 cell line (AID 743079); further: nearly all actives have a fitted effect of over 20% in size
[8] = qHTS assay to identify small molecule antagonists of the estrogen receptor alpha (ER-alpha) signaling pathway using the BG1 cell line (AID 743080; calls by dose curve;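 further: BG1 cells stimulated with 17beta-estradiol alongside compound; series mostly up to about 70 µM; nearly all actives have a fitted effect of over 25% in size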)
How it was run: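 Seeding, 24 h rest, compound transfer from DMSO, 17beta-estradiol addition, 21.5 h incubation, CellTiter-Fluor (30 min, 37 C), then ONE-Glo (30 min, room temperature): this sequence was run on BG1-Luc-4E2 reporter cells.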

[9] = qHTS assay to identify small molecule antagonists of the estrogen receptor alpha (ER-alpha) signaling pathway using the BG1 cell line - cell viability counter screen (AID 743081);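 further: compound given together with 17beta-estradiol as the ER stimulus; series mostly up to about 70 µM; nearly all actives have a fitted effect of over 45% in size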
[10] = target: Aromatase (Homo sapiens) (UniProt P11511); assay: qHTS assay to identify aromatase inhibitors (AID 743083); further: series mostly up to about 70 µM; nearly all actives have a fitted effect of over 55% in size

Measured: Potency

Sequence of Estrogen receptor (Homo sapiens) (P03372 whole entry, looked up): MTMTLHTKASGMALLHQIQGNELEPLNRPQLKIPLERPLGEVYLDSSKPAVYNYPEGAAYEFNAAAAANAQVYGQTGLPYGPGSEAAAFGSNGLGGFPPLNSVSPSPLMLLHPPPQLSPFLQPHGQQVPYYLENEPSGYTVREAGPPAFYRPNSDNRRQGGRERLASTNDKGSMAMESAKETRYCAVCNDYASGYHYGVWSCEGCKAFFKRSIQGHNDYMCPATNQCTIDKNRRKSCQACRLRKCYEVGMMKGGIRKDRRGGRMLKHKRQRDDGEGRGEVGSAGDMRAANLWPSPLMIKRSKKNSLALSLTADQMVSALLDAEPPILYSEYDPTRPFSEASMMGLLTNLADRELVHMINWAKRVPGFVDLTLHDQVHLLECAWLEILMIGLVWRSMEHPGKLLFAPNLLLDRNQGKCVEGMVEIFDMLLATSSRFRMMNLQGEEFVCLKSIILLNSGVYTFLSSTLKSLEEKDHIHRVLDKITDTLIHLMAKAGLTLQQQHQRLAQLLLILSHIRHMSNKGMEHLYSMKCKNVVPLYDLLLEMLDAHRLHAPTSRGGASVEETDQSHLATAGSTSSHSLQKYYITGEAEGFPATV
Sequence of Aromatase (Homo sapiens) (P11511 whole entry, looked up): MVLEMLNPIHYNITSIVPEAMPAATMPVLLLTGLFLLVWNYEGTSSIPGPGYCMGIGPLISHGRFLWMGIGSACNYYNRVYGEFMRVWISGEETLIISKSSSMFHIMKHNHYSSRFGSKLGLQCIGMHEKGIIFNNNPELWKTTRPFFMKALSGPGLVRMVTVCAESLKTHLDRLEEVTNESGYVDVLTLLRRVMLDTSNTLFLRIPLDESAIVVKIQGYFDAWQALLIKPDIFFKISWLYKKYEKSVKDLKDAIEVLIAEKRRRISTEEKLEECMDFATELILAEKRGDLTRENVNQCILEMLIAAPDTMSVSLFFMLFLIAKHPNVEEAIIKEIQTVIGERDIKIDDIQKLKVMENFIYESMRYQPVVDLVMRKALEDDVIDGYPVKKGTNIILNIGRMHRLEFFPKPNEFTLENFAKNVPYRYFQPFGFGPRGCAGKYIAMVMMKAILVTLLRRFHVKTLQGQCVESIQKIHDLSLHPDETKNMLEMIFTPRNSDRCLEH

C=C(C)C(=O)OCCOP(=O)(O)OCCOC(=O)C(=C)C
inactive: [1] | [2] | [3] | [4] | [5] | [6] | [7] | [8] | [9] | [10]

COc1cc(NS(=O)(=O)c2ccc(N)cc2)nc(OC)n1
inactive: [1] | [2] | [3] | [4] | [5] | [6] | [7] | [9] | [10]

COc1ccc2c(c1)C(=O)N(CCc1ccc(S(=O)(=O)NC(=O)NC3CCCCC3)cc1)C(=O)C2(C)C
inactive: [1] | [2] | [3] | [4] | [5] | [6] | [7] | [8] | [10]

Nc1cccc(O)c1
inactive: [1] | [2] | [3] | [4] | [6] | [8] | [9] | [10]

CC(C)c1ccc2cc(C(C)C)ccc2c1
inactive: [1] | [2] | [3] | [4] | [5] | [6] | [7] | [9] | [10]

Cc1cccc(C)c1OCC(C)N (stereo not given)
inactive: [1] | [2] | [3] | [4] | [5] | [6] | [7] | [8] | [9] | [10]

OCCC(F)(F)C(F)(F)C(F)(F)C(F)(F)C(F)(F)C(F)(F)C(F)(F)C(F)(F)F
inactive: [1] | [2] | [3] | [5] | [6] | [7] | [8] | [9] | [10]

O=C(/N=N/C(=O)OCc1ccccc1)OCc1ccccc1
inactive: [1] | [2] | [3] | [4] | [6] | [9] | [10]

CCOc1cc(NC(C)=O)ccc1C(=O)OC
inactive: [1] | [2] | [3] | [4] | [5] | [6] | [7] | [8] | [9] | [10]

CCOC(=O)CC(=O)c1ccccc1
inactive: [1] | [2] | [3] | [4] | [5] | [6] | [8] | [9] | [10]

CN(C)C(=O)CNC(=O)Cc1ccccc1
inactive: [1] | [2] | [3] | [4] | [5] | [6] | [7] | [8] | [10]

c1ccc2nccnc2c1
inactive: [1] | [2] | [3] | [4] | [6] | [7] | [8] | [9] | [10]

Nc1ncnc(Nc2ccccc2)n1
inactive: [1] | [2] | [3] | [4] | [5] | [6] | [9] | [10]

O=C1CCCC(=O)O1
inactive: [1] | [2] | [3] | [4] | [6] | [7] | [8] | [9] | [10]

CC(CO)c1ccccc1 (stereo not given)
inactive: [1] | [2] | [3] | [4] | [5] | [6] | [8] | [9] | [10]

Cc1cccc2nccnc12
inactive: [1] | [2] | [3] | [4] | [5] | [6] | [8] | [9] | [10]

O=S(=O)(O)c1cc(O)c2ccc(Nc3ccccc3)cc2c1
inactive: [1] | [2] | [3] | [4] | [5] | [6] | [8] | [9] | [10]

Cc1ccc2c(c1)OCC(=O)CO2
inactive: [1] | [2] | [3] | [4] | [5] | [6] | [8] | [9] | [10]

CCCCOCCOC(=O)COc1nc(Cl)c(Cl)cc1Cl
inactive: [1] | [2] | [3] | [4] | [5] | [6] | [7] | [8] | [9] | [10]

Cc1cccc(C)c1NC(=O)c1ccccc1C(=O)O
inactive: [1] | [2] | [3] | [4] | [5] | [6] | [8] | [9] | [10]

CNC(=O)[C@H]1O[C@@H](n2cnc3c(NCc4cc(Cl)ccc4OCc4cc(C)no4)ncnc32)[C@H](O)[C@@H]1N
inactive: [1] | [2] | [3] | [4] | [6] | [7] | [8] | [9] | [10]

CC(=O)Nc1cccc(C)c1
inactive: [1] | [2] | [3] | [4] | [5] | [6] | [7] | [8] | [10]

CCOC(=O)[C@H](CCc1ccccc1)N[C@@H](C)C(=O)N1C(=O)N(C)C[C@H]1C(=O)O
inactive: [1] | [2] | [3] | [4] | [5] | [6] | [7] | [8] | [10]

O=C1c2ccccc2C(=O)c2cc(S(=O)(=O)O)ccc21
inactive: [1] | [2] | [3] | [4] | [5] | [6] | [7] | [8] | [9] | [10]

CC(C)C[C@H](NC(=O)CNC(=O)[C@H](Cc1ccc(O)cc1)NC(=O)[C@H](CO)NC(=O)[C@H](Cc1c[nH]c2ccccc12)NC(=O)[C@H](Cc1cnc[nH]1)NC(=O)[C@@H]1CCC(=O)N1)C(=O)N[C@@H](CCCN=C(N)N)C(=O)N1CCC[C@H]1C(=O)NCC(N)=O (stereo in doubt)
inactive: [1] | [2] | [3] | [5]

CC[C@H](C)C(=O)O[C@H]1C[C@H](O)C=C2C=C[C@H](C)[C@H](CC[C@@H](O)C[C@@H](O)CC(=O)O)[C@H]21
inactive: [1] | [2] | [3] | [4] | [5] | [6] | [7] | [8] | [9] | [10]

O=S(=O)(O)c1ccc2cc(O)c(S(=O)(=O)O)cc2c1
inactive: [1] | [2] | [3] | [4] | [6] | [7] | [8] | [9] | [10]
